Compound activity as filed in PubChem BioAssay.
Shown are actives, neighbours in structure and some others; about 4.4% of the full set was active somewhere.
HPGD block = qHTS Assay for Inhibitors of HPGD (15-Hydroxyprostaglandin Dehydrogenase); 150,000 tested, 4.3% active; Potency, µM, for inactives: top-dose activity change, negative = inhibition, hits mostly inhibitors; purified HPGD, NADH fluorescence kinetic, PGE2 substrate; 15-hydroxyprostaglandin dehydrogenase [NAD(+)] (Homo sapiens), P15428; AID 894, 2007; active = well fitted inhibition curve with a large enough effect, not every such curve was filed as active; inconclusive = small, poorly fitted or top-dose-only effect, or another doubt; inactive = no such curve, though single readings can be large or run the other way
Target sequence (P15428 whole entry, looked up): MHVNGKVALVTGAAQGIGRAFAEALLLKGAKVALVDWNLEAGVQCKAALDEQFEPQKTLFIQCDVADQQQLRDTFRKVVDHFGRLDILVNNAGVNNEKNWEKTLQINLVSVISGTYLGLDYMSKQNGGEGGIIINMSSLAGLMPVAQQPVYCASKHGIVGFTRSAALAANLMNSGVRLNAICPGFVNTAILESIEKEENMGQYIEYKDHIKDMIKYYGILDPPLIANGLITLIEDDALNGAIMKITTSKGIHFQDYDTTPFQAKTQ
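20 nM HPGD preincubated 15 min at room temperature with compound in 50 mM Tris-HCl pH 8, 0.01% Tween 20. Started with 1 mM NAD+ and 30 uM prostaglandin E2; NADH fluorescence (360/450 nm) read 5 times over 30-s intervals, last minus first.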
p53ts 39C kill = qHTS Screen for Compounds that Selectively Target Cancer Cells with p53 Mutations: Cytotoxicity of p53ts Cells at the Nonpermissive Temperature; Potency, µM (top dose mostly 46.1 µM), for inactives: at the highest dose activity change, negative = cell killing, actives largely listed as cytotoxic; H1299-p53A138V viability at 39C, ATP luminescence, 24 h; 130,000 tested, 1.5% active; AID 902, 2007; note: nearly all actives have a fitted effect of over 55% in size
12-hLO inh = qHTS Assay for Inhibitors of 12-hLO (12-human lipoxygenase); 150,000 tested, 0.12% active; Polyunsaturated fatty acid lipoxygenase ALOX12 (Homo sapiens), P18054; Potency, µM (series often up to 57.1 µM), without a hit: at the highest dose activity change, negative = inhibition, hits mostly inhibitors; purified 12-hLO, xylenol orange hydroperoxide absorbance; AID 1452, 2008; note: nearly all actives have a fitted effect of over 55% in size
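Hydroperoxide formation by human 12-lipoxygenase from 40 uM arachidonic acid was followed colorimetrically via ferric-xylenol orange complex, using the 573/405 nm absorbance ratio. Enzyme concentration was 150 nM, with 30 min reaction at room temperature.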
p53ts 32C tox = qHTS Screen for Compounds that Selectively Target Cancer Cells with p53 Mutations: Cytotoxicity of p53ts Cells at the Permissive Temperature | H1299-p53A138V at 32C, ATP luminescence viability, 24 h | Potency, µM (titrated, usually from 46.1 µM), inactives show at the top dose activity change, negative = cytotoxicity, hits mostly cytotoxic | 130,000 tested, 0.93% active;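 note: 0% = DMSO and -100% = full killing by reference compound; nearly all actives have a fitted effect of over 55% in size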
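H1299-p53 A138V cells (temperature-sensitive p53) exposed 24 h to up to 46 uM compound at 32C, where p53 is wild-type in conformation. Viability read as ATP luminescence and normalised to DMSO and 100 uM tamoxifen. AC50 fitted with the Hill equation.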
* hit, by the source's call; ? = inconclusive; / = no result shown; [ ] = remark or other dose. Unless noted, calls come from the whole dose curve; as a rule, active = well fitted curve in the direction sought with a large enough effect; inconclusive = small, poorly fitted or top-dose-only effect, or another doubt; inactive = no such curve, though single readings can be large; an effect the other way counts as inactive or inconclusive. Unless noted, % is set by controls: 0 for no effect and ±100 for the full control effect; potency is the fitted concentration of half-maximal effect.

SMILES	HPGD block	p53ts 39C kill	12-hLO inh	p53ts 32C tox
CNS(=O)(=O)c1ccc(OC)c(-c2nnc3c4ccccc4c(C)nn23)c1	16µM*	13%	-1%	8%
O=C(Sc1nnc(-c2ccccc2)o1)N1c2ccccc2Sc2ccccc21	14µM*	?	-16%	?
Cc1ccc(-c2nnc(Nc3ccccc3)o2)cc1	-11%	3.2µM*	-2%	3.2µM*
COc1ccc(S(=O)(=O)Nc2cccc(-c3ccc(N4CCCCC4)nn3)c2)cc1F	/	13µM*	/	13µM*
O=C(c1ccncc1)N1CCC[C@@]2(CCN(Cc3cc(C(F)(F)F)cc(C(F)(F)F)c3)C2)C1	-5%	-11%	-1%	-9%
Cc1ccc(Cn2nnc3c(=O)[nH]c(C4CCN(C(=O)Cc5ccccc5F)CC4)nc32)cc1	/	5%	/	3%
O=C(NCCCCNC(=O)c1ccc(Cl)s1)c1ccc(Cl)s1	-7%	17%	-4%	4%
COc1ccc(-c2nc3sc(CCNC(=O)c4cc(Cl)ccc4OC)c(C)n3n2)cc1	/	-23%	/	-6%
Oc1cccc(-c2nc3ccccc3s2)c1	-12%	10µM*	-11%	7.9µM*
N#Cc1c(NCc2ccccc2)ccnc1NCc1cccnc1	13µM*	-12%	1%	20%
COC(=O)c1ccc(C2Nc3c(C)cccc3-c3cc(C)nn32)cc1 (stereo unspecified)	/	0%	/	11%
c1ccc(CN2CC[C@@H](CNc3ncnc4ccccc34)C2)cc1	0%	-11%[9.22 µM]	-2%[11.4 µM]	-15%[9.22 µM]
COC(=O)c1ccccc1NC(=O)c1cc2c(s1)-c1ccccc1OC2	/	-11%	/	29%
CCCCOC(=O)c1ccc(NC(=O)c2ccoc2C)cc1	-15%	5%	-3%	13%
Cc1nn(Cc2ccccc2)c(Cl)c1C(=O)OCc1nnc(-c2ccc(Cl)cc2)o1	-19%	-21%	-20%	-2%
CCn1c(=O)c2c(nc3n2CCN3c2ccc(OC)cc2)n(C)c1=O	/	17%	/	7%
N#C/C(=C\c1ccco1)Sc1nc2ccccc2s1	10µM*	-19%	-7%	-14%
CC1CCCCN1S(=O)(=O)c1cc2c3c(c1)CC(=O)N3CCC2 (stereo unspecified)	/	-2%	/	-6%
Oc1ccccc1-c1cc(C(F)(F)C(F)F)nc(-c2ccccc2)n1	-5%	10%	-5%	0%
CC(=O)N1CCC(=NNC(=O)CSc2cc(C)c(Br)cc2C)CC1	25µM*	29%	0%	-20%
CCCSc1nc2c(c(=O)[nH]c(=O)n2C)n1Cc1ccc(C)cc1	-7%	-8%	-6%	1%
O=C(NC1CCCC1)c1ccc(CSc2nc3cccnc3n2Cc2cccc(F)c2)cc1	/	/	/	-2%
Cc1ccc(NS(=O)(=O)c2ccc3[nH]c4c(c3c2)CCCCCC4)cc1Cl	/	25µM*	/	1%
Cc1cc2cc(CNC(=O)NC3CCCCC3)ccc2n1C	28µM*	/	-5%	/
COc1ccc2nc(NC(=O)CSc3nccc(C)n3)sc2c1	-23%	/	-7%	/
SMILES	HPGD block	p53ts 39C kill	12-hLO inh	p53ts 32C tox
COc1ccccc1OCC(=O)Sc1ccc(C)cc1	32µM*	-22%	-28%	-26%
O=C(Nc1cc(NC(=O)c2ccccc2Cl)ccc1Cl)c1ccccc1	/	-21%	/	-15%
CC(/C=N/n1c(COc2ccccc2)n[nH]c1=S)=C\c1ccccc1	5.6µM*	/	?	/
N#C/C(=C\c1c(N2CCOCC2)nc2ccccn2c1=O)S(=O)(=O)c1ccccc1	2µM*	-2%	?	-4%
COc1cc(C=O)c([N+](=O)[O-])cc1OC	-20%	-20%	-9%	-12%
N#C/C(=N\Nc1cc(Cl)cc(Cl)c1)c1nnc2n1CCCCC2	25µM*	/	?	/
CCCCC#Cc1nc(N)c2ncn([C@@H]3O[C@@H](C(=O)NCC)[C@H](O)[C@@H]3O)c2n1	/	-17%	-5%	9%
COc1ccc(C)cc1NC(=O)C(=O)NCC(c1cccnc1)N1CCc2ccccc21 (stereo unspecified)	/	10%	/	4%
Cc1ccc(C2CN=NC23CCc2ccccc2C3=O)cc1 (stereo unspecified)	32µM*	/	4%	/
O=S1(=O)N[C@H]2CC[C@@H]3NS(=O)(=O)N[C@H]4CC[C@H](N1)N4S(=O)(=O)N23	-3%	6%[9.22 µM]	-2%[11.4 µM]	-1%[9.22 µM]
COCC(=O)N1CCC2(CC1)CCN(C(=O)Nc1cccc(F)c1)CC2	1%	9%	0%	-7%
Cc1cccc(OCC(=O)Nc2ccccc2OCc2cc(=O)n3cc(C)ccc3n2)c1	/	-19%	/	-5%
COCCCNC(=O)c1ccc2c(c1)OCO2	6.3µM*	-1%	-5%	-8%
Cc1cccc(N2CC(c3nc4ccccc4n3CCC3CCCCC3)CC2=O)c1 (stereo unspecified)	/	-7%	/	-4%
COc1ccc(C2c3c(-c4ccccc4O)n[nH]c3C(=O)N2CCc2ccccc2)cc1 (stereo unspecified)	/	?	/	47%
O=C(c1cnn2c(C(F)(F)F)cc(-c3ccc(Br)cc3)nc12)N1CCOCC1	?	2%	3%	4%
Cc1c(C(=O)NCCSCc2ccc(Cl)cc2Cl)cccc1[N+](=O)[O-]	22µM*	/	-10%	/
Cc1cc(Nc2ccc(Cl)cc2)n(-c2cccc(Cl)c2)n1	-17%	/	-13%	/
CCC(=O)C1=C(c2cccc(OC)c2)N(C(=O)CC)n2c(nnc2C2CCCCC2)S1	/	21%	/	-13%
Cc1nc(N2CCN(C(=O)c3ccco3)CC2)c2c3c(sc2n1)CCCC3	16µM*	5%	2%	1%
CCCCCCCCCCCCCCCC(=O)O[C@H](CC(=O)O)C[N+](C)(C)C	-18%	?	11%	13µM*
CCCCN(C)CCCNC(=O)Cn1ncc2c3ccccc3n(Cc3ccccc3F)c2c1=O	/	13µM*	/	-4%
Cc1ccc(S(=O)(=O)n2nc(-c3ccccc3)nc2NCc2ccccc2Cl)cc1	/	10%	/	7%
Cc1ccc(OCCCn2c(CCNC(=O)C3CCCCC3)nc3ccccc32)c(C)c1	/	?	/	4%
COc1ccccc1CNC(=O)c1cccc(C)c1[N+](=O)[O-]	18µM*	-25%	5%	/
CCCN(C(=O)c1cc2c(s1)-c1ccccc1SC2)c1ccccc1F	/	25µM*	/	-3%
COc1ccc(N2CCN(C(=O)c3ccc4nc(N5CCCCC5)sc4c3)CC2)cc1	-24%	-5%	5%	-4%
Cc1ccc(O)c(C(=O)CC(=O)c2cccc(F)c2)c1	22µM*	-11%	-28%	-14%
CCc1cccc(C)c1NC(=O)CSc1n[nH]c(-c2ccccc2)n1	/	0%	/	9%
CCOC(=O)C1CCCN(c2nc3ccccc3nc2C(C#N)C(=O)OCC)C1 (stereo unspecified)	-7%	-10%	-22%	14%
